Source: PubChem BioAssay
The list is not random: actives were taken first. Their share in the collection is about 1.1%.
TrxR1 substrate: qHTS Assay for Substrates of Mammalian Selenoprotein Thioredoxin Reductase 1 (TrxR1): qHTS; Thioredoxin reductase 1, cytoplasmic (Rattus norvegicus), O89049; purified TrxR1 substrate turnover, NADPH consumption readout; Potency, µM (top dose mostly 114 µM), for inactives: at the highest dose activity change, negative = substrate turnover; actives 0.01% (n = 390,000); note: nearly all actives have a fitted effect of over 50% in size
Target sequence (O89049 whole entry, looked up): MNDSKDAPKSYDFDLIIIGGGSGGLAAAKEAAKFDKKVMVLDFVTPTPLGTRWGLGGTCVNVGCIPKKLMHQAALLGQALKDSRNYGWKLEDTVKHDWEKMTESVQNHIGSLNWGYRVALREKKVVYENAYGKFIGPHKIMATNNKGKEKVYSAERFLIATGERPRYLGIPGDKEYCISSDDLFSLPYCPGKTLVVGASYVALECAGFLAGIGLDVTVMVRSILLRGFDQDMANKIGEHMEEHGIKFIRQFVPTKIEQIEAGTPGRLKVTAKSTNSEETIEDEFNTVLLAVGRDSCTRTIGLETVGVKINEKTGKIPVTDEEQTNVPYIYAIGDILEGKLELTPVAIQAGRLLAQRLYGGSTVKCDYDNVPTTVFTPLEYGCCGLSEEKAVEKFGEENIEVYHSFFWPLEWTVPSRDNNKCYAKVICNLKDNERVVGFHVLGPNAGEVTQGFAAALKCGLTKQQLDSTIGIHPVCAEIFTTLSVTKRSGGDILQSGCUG
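Rat TrxR1, dispensed at 90 nM, was prereduced with 400 uM NADPH (final) for 5 min at ~22 deg C, then incubated with compound 15 min before 400 uM selenite. A first-read NADPH fluorescence drop versus no-compound background flagged substrates.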
Eya2 phos inh: qHTS Assay for Inhibitors of the Phosphatase Activity of Eya2 | actives 0.006% (n = 330,000) | AID 488837, 2010 | Protein phosphatase EYA2 (Homo sapiens), O00167 | recombinant Eya2, OMFP fluorescence dephosphorylation (OMFP is methylfluorescein phosphate) | Potency, µM (doses to about 76.9 µM), inactives show top-dose activity, negative = inhibition, actives largely listed as inhibitors
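Eya2 protein (added as 0.2 uM solution) was preincubated with compound for 10 min at ambient temperature in 50 mM HEPES pH 7.5, 50 mM NaCl, 5 uM MgCl2, 0.05% BSA, 1 mM DTT. OMFP (added at 50 uM) then reacted 10 min; fluorescence read at 485/525 nm.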
RGS4 inh: Inhibitors of Regulator of G Protein Signaling (RGS) 4: qHTS; Transcreener GDP fluorescence polarization, RGS4-accelerated GTP hydrolysis; AID 504845, 2011; Potency, µM (series often up to 114 µM), inactives show at the top dose activity change, negative = inhibition, hits mostly inhibitors; Regulator of G-protein signaling 4 (Homo sapiens), P49798; actives 0.039% (n = 390,000); note: nearly all actives have a fitted effect of over 75% in size
Target sequence (P49798 whole entry, looked up): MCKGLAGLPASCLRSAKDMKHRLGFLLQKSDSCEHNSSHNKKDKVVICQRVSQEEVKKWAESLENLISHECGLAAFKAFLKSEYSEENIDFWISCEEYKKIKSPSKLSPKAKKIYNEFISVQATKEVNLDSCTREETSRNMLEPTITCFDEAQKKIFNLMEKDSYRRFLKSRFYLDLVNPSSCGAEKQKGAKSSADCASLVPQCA
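MLSMR compounds (23 nl, pin-transferred) preincubated 10 min at room temperature with a 500nM (2x) first reagent, then RGS4 at 900nM (2x) plus Transcreener GDP mix added; fluorescence polarization (620/688 nm) read before and after 90 min at 30 °C.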
TrxR1 inh: qHTS Assay for Inhibitors of Mammalian Selenoprotein Thioredoxin Reductase 1 (TrxR1): qHTS | actives 1% (n = 390,000) | Thioredoxin reductase 1, cytoplasmic (Rattus norvegicus), O89049 | recombinant rTrxR1, NADPH fluorescence consumption, selenite substrate | Potency, µM (titrated, usually from 114 µM), for the others: top-dose activity change, negative = inhibition, most hits filed as inhibitors | AID 588453, 2011; note: nearly all actives have a fitted effect of over 65% in size
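Rat TrxR1 (90 nM in the dispensed reagent) was pre-reduced with 400 uM NADPH for 5 min at room temperature, then incubated with compound for 15 min. After 400 uM selenite was added, NADPH fluorescence (Ex 340/Em 450 nm) was followed for 8 min.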
IDH1 R132H inh: qHTS for Inhibitors of mutant isocitrate dehydrogenase 1 (IDH1): qHTS | actives 0.093% (n = 390,000) | AID 602179, 2012 | Potency, µM (series often up to 76.6 µM), for the others: top-dose activity change, negative = inhibition, most hits filed as inhibitors | IDH1-R132H enzyme, NADPH consumption, diaphorase/resazurin fluorescence; note: nearly all actives have a fitted effect of over 65% in size
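IDH1-R132H (0.5 ug/mL dispensed) in pH 7.5 Tris buffer was preincubated 30 min with compound, then given a substrate mix of 0.016 mM NADPH and 2 mM alpha-KG for 80 min at room temperature; remaining NADPH was read by diaphorase/resazurin fluorescence.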
Numbers without * were called inactive; u = inconclusive; x = no result given; [ ] = another dose, or the depositor's remark. Calls come from the whole dose curve; as a rule, active = well fitted curve in the direction sought with a large enough effect; inconclusive = small, poorly fitted or top-dose-only effect, or another doubt; inactive = no such curve, though single readings can be large; an effect the other way counts as inactive or inconclusive. % is set by controls: 0 for no effect and ±100 for the full control effect; potency is the fitted concentration of half-maximal effect.

SMILES | TrxR1 substrate | Eya2 phos inh | RGS4 inh | TrxR1 inh | IDH1 R132H inh
Cc1ccc(-c2ccc(CCC(=O)O)o2)cc1 | 11% | -6% | u | 22µM* | 4%
Cc1cc([N+](=O)[O-])nn1CC(=O)N/N=C/c1ccc(O)cc1O | -12% | 1% | -3% | -11% | -5%
COc1cc(OC)c(NC(=O)c2ccc3c(Cl)c4c(nc3c2)CCCC4)cc1Cl | 7% | x | -9% | 21% | -1%
CCc1noc(C)c1C(=O)NNC(=O)c1ccccc1 | 0% | -9% | 9% | 20% | -2%
O=C(COC(=O)CCS(=O)(=O)c1ccccc1)Nc1ccccc1 | -2% | 16% | -3% | 45µM* | -12%
CN(CC(=O)O/N=C(\N)c1ccccn1)S(=O)(=O)c1cc(Cl)ccc1Cl | 2% | 11% | 3% | 12% | 0%
COc1cc(-c2noc(C)c2C(=O)N[C@@H](CO)Cc2ccccc2)cc(OC)c1OC | 6% | x | -13% | 12% | 20%
COC/C=C/C1=CC2=CC(=O)C(C)(OC(=O)c3ccco3)C(=O)C2=CO1 (stereo unspecified) | x | -4% | x | x | x
Cc1ccc2c(c1C)NC(C(=O)O)C1CC=CC21 (stereo unspecified) | 13% | -1% | u | 2.5µM* | -2%
CN(Cc1nc(Cc2cccc(F)c2)no1)CC1COCCO1 (stereo unspecified) | 9%[11.4 µM] | 0% | -6% | 28%[11.4 µM] | 24%
CC1(C)CC(=O)c2c(oc3c(Cl)cc(NS(=O)(=O)c4ccc(Cl)cc4)cc23)C1 | 2% | x | 8% | 17% | 1%
CCOC(=O)N1CCN(C(=O)COC(=O)CSc2cc(C)c(Br)cc2C)CC1 | -4% | -18% | -10% | 9% | -4%
Cc1c(C#N)c(NC(=O)CCl)n(Cc2cccs2)c1C | 9% | 4% | -39% | 3.5µM* | -7%
O=C(NC1CCCc2ccccc21)C12CC3CC(CC(O)(C3)C1)C2 (stereo unspecified) | -11% | 17% | 0% | -18% | 2%
COc1ccc(NC(=S)NC(=O)c2ccc3c(c2)OCCO3)cc1 | -13% | 8% | -29% | 3.5µM* | 9%
Cc1nc2cc(Cl)c(Cl)cc2n1CCCO | -1%[57.1 µM] | u | -10% | 4%[57.1 µM] | 5%
CN(CC(=O)Nc1ccc(Cl)cc1)S(=O)(=O)c1ccc2c(c1)n(C)c(=O)c(=O)n2C | 10% | -5% | -17% | 9% | 9%
O=C1C2C3C=CC(CNS(=O)(=O)c4ccccc4)(O3)C2C(=O)N1c1ccc(Cl)cc1 (stereo unspecified) | -2% | -9% | u | 10µM* | 4%
N#CC(C#N)=Cc1cc2ccccc2nc1N1CCCCC1 | 1% | 1% | -13% | 18µM* | -6%
CN(C)CCCN(C(=O)CCOc1ccccc1)c1nc2c(F)cccc2s1 | 18%[57.1 µM] | -18% | -22%[56.9 µM] | 0.45µM* | 7%
CC(C)Oc1ccc(S(=O)(=O)N2CCOCC2)cc1NC(=O)CN1C(=O)c2ccccc2C1=O | 2% | x | 7% | 24% | 6%
COC(=O)C(CC(=O)c1ccc(C)cc1)n1cccn1 (stereo unspecified) | 5% | 0% | -15% | u | -1%
CCNC(=O)Nc1ccc(OC)cc1OC | -2% | 6% | 30% | 13% | 4%
Cn1c(-c2ccc(C=O)s2)nc2c3ccccc3c3ccccc3c21 | -1% | 8% | -33% | -13% | 10%
CCC(C)[C@H](NC(=O)NC1CCCc2ccccc21)C(=O)OC (stereo partly specified) | -19%[57.1 µM] | 8% | -15% | 21%[57.1 µM] | 5%
SMILES | TrxR1 substrate | Eya2 phos inh | RGS4 inh | TrxR1 inh | IDH1 R132H inh
O=C(NCc1ccc2c(c1)OCO2)c1nc(S(=O)(=O)Cc2ccccc2)ncc1Cl | 3% | 1% | u | 11µM* | -4%
Cc1ccc(NC(=S)NC(=O)C2CCC2)cc1C | 3% | 1% | -30% | 50µM* | -2%
CCC(C)NC(=O)c1cc(Sc2cccc(Cl)c2)nc2ccccc12 (stereo unspecified) | 3%[57.1 µM] | x | 22% | 5%[57.1 µM] | 10%
CC(=O)c1sc(NC(=O)C2(F)C(F)(F)C(F)(F)C(F)(F)C(F)(F)C2(F)F)nc1C | u | 17% | -38% | 35µM* | -7%
Cn1cnc([N+](=O)[O-])c1Sc1nc(N)nc2c1ncn2Cc1ccccc1 | -8% | x | 25% | 6.3µM* | 5%
CCN1CCN(C(=O)c2ccc3c(c2)N(Cc2ccc(C)cc2)CCS3)CC1 | 14% | 3% | 4% | 5% | 11%
Cc1ccc2nc(N(CCN3CCOCC3)C(=O)CCS(=O)(=O)c3ccccc3)sc2c1 | 1% | -37% | -18% | -28% | 0%
COc1ccc(C(=O)CCS(=O)(=O)c2ccc(C)cc2)cc1OC | 7% | -17% | -53% | 2.2µM* | 14%
O=C(Nc1ccc2ccccc2c1)c1cnccn1 | 0% | -37% | 23% | 12% | 4%
CCc1noc(C)c1C(=O)Nc1ccc(S(=O)(=O)N2CCCCC2)cc1 | -9%[57.1 µM] | 0% | 5% | 10% | 0%
O=C(c1ccc(Nc2nc3ccccc3n3nnnc23)cc1)N1CCN(c2cccc(C(F)(F)F)c2)CC1 | 25% | x | 12% | 71µM* | -14%
Cc1cc(C)cc(N(C(=O)CNC(=O)c2ccco2)C(C(=O)NC2CCCC2)c2cccnc2)c1 (stereo unspecified) | -6% | -6% | 14% | -4% | -6%
CC1=C(C#N)C(=O)NC(=O)/C1=C\c1ccc(-c2cc(C)c(C)cc2[N+](=O)[O-])o1 | 0%[57.1 µM] | 2% | u | 14µM* | u
COc1cc(/C=C2\C(C)=C(C#N)c3nc(N)c(C#N)c(C)c32)ccc1OCC(=O)O | 10% | -1% | -27% | 32µM* | u
CC(=O)Nc1ccc(C(=O)/C=C/c2ccco2)cc1 | -11% | 1% | u | 45µM* | 5%
CCc1nc2ccc(C(=O)N(C)CC(=O)Nc3cccc(F)c3)cc2nc1CC | 1% | -1% | -14% | 5% | -1%
COC(=O)c1ccc2c(c1)C(C)(C)C(/C=C/c1ccccc1O)=[N+]2C | 58% | -5% | u | 79µM* | 35µM*
COc1ccc(N(C(=O)c2ccco2)C(C(=O)NC2CCCC2)c2ccc(N(C)C)cc2)cc1 (stereo unspecified) | 7%[57.1 µM] | 2% | -1% | -10%[57.1 µM] | -2%
CCCN(CCC)C(=O)c1cc([N+](=O)[O-])cc2c1-c1ccc([N+](=O)[O-])cc1C2=C(C#N)C#N | -8% | -10% | -27% | 13µM* | 9%
